ELG1 DNA repair – blocks ELG1-dependent DNA repair in HEK293T cells. HEK293T ELG1-luciferase reporter, luminescence, 16 h; DNA damage induced by 5-fluorouridine. Potency, µM (titrated, usually from 46.1 µM), hits mostly inhibitors. 330,000 tested, 2.3% active. AID 504467; note: nearly all actives have a fitted effect of over 55% in size
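Cells (2,000 per well) received 5-fluorouridine plus test compound or DMSO and were incubated 16 hr at 37 °C, 5% CO2. Luciferase activity was read by luminescence 30 min after ONE-Glo addition; signal suppression marked inhibition of damage-induced ELG1 function.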
Giardia kill – Giardia lamblia killing; Giardia lamblia trophozoite viability; activity change, % at 7.66 µM, hits read low; 340,000 tested, 0.15% active; in the data active = activity change below about -80%; inconclusive = between about -30% and that limit;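 note: parasites exposed to compound for two days anaerobically before the ATP read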
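Anaerobic 48 hrs incubation at 37 deg C of 100 trophozoites/well with test compounds; ATPLite 1-Step luminescence, 15-30 min RT, reports cellular ATP as viability.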
TDP1 block – blocks human tyrosyl-DNA phosphodiesterase 1; Q9NUW8; recombinant TDP1, AlphaScreen DNA substrate cleavage; Potency, µM (doses to about 130 µM), most hits filed as inhibitors; 350,000 tested, 0.28% active; AID 485290; note: nearly all actives have a fitted effect of over 40% in size
Target sequence (Q9NUW8 whole entry, looked up): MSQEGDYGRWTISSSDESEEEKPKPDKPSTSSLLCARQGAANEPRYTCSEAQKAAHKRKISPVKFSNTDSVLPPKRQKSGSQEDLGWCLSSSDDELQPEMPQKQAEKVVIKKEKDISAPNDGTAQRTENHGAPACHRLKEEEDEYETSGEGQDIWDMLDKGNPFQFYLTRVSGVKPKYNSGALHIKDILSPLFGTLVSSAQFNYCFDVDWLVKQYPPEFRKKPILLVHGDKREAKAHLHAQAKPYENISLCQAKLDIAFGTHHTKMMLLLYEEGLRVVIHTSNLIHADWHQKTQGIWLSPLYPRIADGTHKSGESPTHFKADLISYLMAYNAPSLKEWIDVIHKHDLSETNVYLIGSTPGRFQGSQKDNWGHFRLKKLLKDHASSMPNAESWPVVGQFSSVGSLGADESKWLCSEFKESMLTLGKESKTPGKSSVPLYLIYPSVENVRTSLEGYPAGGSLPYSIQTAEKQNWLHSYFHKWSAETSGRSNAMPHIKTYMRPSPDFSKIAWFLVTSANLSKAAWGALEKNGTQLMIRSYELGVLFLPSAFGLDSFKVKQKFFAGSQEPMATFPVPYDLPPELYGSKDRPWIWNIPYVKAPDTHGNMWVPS
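Enzyme-compound mixtures sat 15 min at room temperature, followed by a 5 min reaction with 15 nM final substrate and 10 min with AlphaScreen beads. Recombinant human Tdp1 was used at 1 nM final.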
DT40 TDP1 CPT – DT40-hTDP1 cell growth loss with CPT | 420,000 tested, 12% active | Potency, µM (titrated, usually from 46.2 µM), actives largely listed as inhibitors | chicken DT40 Tdp1-/-;hTDP1 cells + 20 nM CPT, ATP luminescence, 48 h; note: nearly all actives have a fitted effect of over 55% in size
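Chicken DT40 Tdp1-/- cells stably complemented with human TDP1 were seeded at 400 cells/well in medium containing 20 nM camptothecin, exposed to pin-transferred compounds, and grown at 37 °C for at least 48 hr. Viability was read as ATP luminescence.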
IL-1B inflam inh – inflammasome signaling inhibition, IL-1 beta readout; AID 743279; 360,000 tested, 4.7% active; THP-1 LPS/ATP IL-1B secretion, AlphaLISA, 16 h; stronger effect = lower value; activity change, % at 57.5 µM; in the data active = activity change below about -50%; inconclusive = mostly about -30% to -49%
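Secreted IL-1B measured by AlphaLISA bead assay after 16 h compound exposure of THP-1 cells; compounds (final up to 57.5 uM) added 1 h before LPS (250 ng/mL) and ATP (1.25 mM) stimulation; lower signal means less secretion.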
DT40 TDP1 no CPT – qHTS for Inhibitors of human tyrosyl-DNA phosphodiesterase 1 (TDP1): qHTS in cells in absence of CPT; Potency, µM (doses to about 46.2 µM), usual class: inhibitors; AID 686978, 2013; DT40 Tdp1-/- hTDP1 cells, no CPT, ATP luminescence, 48 h; 420,000 tested, 15% active; note: nearly all actives have a fitted effect of over 55% in size
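Camptothecin absent (DMSO only). Human TDP1-complemented DT40 knockout cells, 400 cells/well, 37 °C for minimum 48 hr; ATP measured via CellTiter-Glo, 30 min dark incubation, luminescence.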
Numbers stand for hits; n = inactive; u = inconclusive; x = not tested or not shown; [ ] = remark or other dose. This is a sample that favours compounds with a hit; in the whole collection about 19% have one here. Unless noted, calls come from the whole dose curve; as a rule, active = well fitted curve in the direction sought with a large enough effect; inconclusive = small, poorly fitted or top-dose-only effect, or another doubt; inactive = no such curve, though single readings can be large; an effect the other way counts as inactive or inconclusive.

SMILES | ELG1 DNA repair | Giardia kill | TDP1 block | DT40 TDP1 CPT | IL-1B inflam inh | DT40 TDP1 no CPT
Cc1ccc(NC(=O)CSc2nc(=O)n(Cc3ccco3)c3c2CCC3)cc1F | x | x | n | u | x | u
Cc1nn(S(=O)(=O)c2ccc(C(C)(C)C)cc2)c(C)c1S(=O)(=O)N1CCCCCC1 | x | x | n | n | x | n
COc1cc(NC(=O)c2ccccc2)c(OC)cc1NC(=O)Cc1ccc(Br)cc1 | n | n | x | u | n | u
CC1(C)CC(=O)C2=C(C1)c1c(ccc3ccccc13)NC2c1ccco1 (stereo not drawn) | n | n | n | u | u | u
O=c1[nH]c2ccc(S(=O)(=O)N3CCN(S(=O)(=O)c4ccc5c(c4)OCCO5)CC3)cc2[nH]c1=O | x | x | 50µM | x | x | x
Cc1c(Cc2ccccc2)sc(N)c1C(N)=O | n | x | n | x | x | x
COCC(=O)N/N=C/c1c(C)[nH]n(-c2ccccc2)c1=O | u | n | n | 18µM | n | 16µM
O=S(=O)(Cc1cc(N2CCOCC2)nc(-c2ccccn2)n1)c1ccccc1 | n | n | n | 10µM | n | 18µM
CC[C@H](C)[C@@H](NC(=O)O[C@@H]1C(=O)c2ccc(OC)cc2O[C@H]1c1cccc(C(F)(F)F)c1)C(=O)OC | x | x | n | x | x | x
O=C(CN1CCN(c2ccc(Cl)cc2)CC1)NCc1ccccc1 | u | n | n | u | -61 | u
CCCN(CCC)S(=O)(=O)c1ccc(C(=O)Nc2nnc(-c3cccc(OC)c3)o2)cc1 | u | n | n | 5.8µM | n | 5.17µM
COc1ccccc1NC(=O)Nc1nc(CC(=O)Nc2ccc(N(C)C)cc2)cs1 | n | n | x | u | u | u
Cc1cc(C)c(O)c(N)c1 | n | x | n | x | x | x
CCNC(=O)CC1C(=O)N(CC)C(=S)N1NC(=O)c1ccc(Cl)cc1 (stereo not drawn) | n | n | n | n | n | n
NNC(=O)c1nc[nH]c1C(=O)Nc1ccccc1[N+](=O)[O-] | n | u | n | n | n | u
Cc1ccc(Cl)cc1N1CCN(CCCNC(=O)C2COc3ccccc3C2)CC1 (stereo not drawn) | x | x | n | 3.26µM | x | 3.66µM
COCCOC(=O)c1c(NC(=O)CN2CCOCC2)sc(C(N)=O)c1C | n | n | n | n | n | n
COc1ccc(/C=N/N2CCN(c3ccccc3)CC2)cc1Br | n | n | x | n | -55 | n
CCCCOC(=O)CSC1=C(C#N)C(c2ccc3c(c2)OCO3)CC(=O)N1 (stereo not drawn) | u | n | n | n | n | n
COc1ccc(C2C(C(=O)N3CCN(c4ccccc4)CC3)c3ccccc3C(=O)N2C)cc1OC (stereo not drawn) | n | n | n | n | n | n
Cc1ccc(CNc2ccc(O)cc2)cc1 | u | u | n | u | -95.2 | 16.4µM
CCN(CC)CCCNC(=O)C1c2ccccc2C(=O)N(C)C1c1ccc(OC)cc1 (stereo not drawn) | n | n | n | n | n | 2.3µM
CCOCCCNC(=O)C1CCN(c2nc3ccc(Cl)cc3[nH]2)CC1 | x | x | n | n | x | n
CCCCC(=O)Nc1sc2c(c1-c1nc3ccccc3s1)CCN(C(C)=O)C2 | 18µM | x | n | x | x | x
Cc1ccc(C)c(NC(=S)N2CCC(NC(=O)c3ccc(F)cc3)CC2)c1 | n | n | n | n | n | n
CCOC(=O)Cn1nc(-c2ccccc2)c2cnc3ccc(OCC)cc3c21 | x | x | n | 13µM | x | 21µM
CCCCC1(Cc2ccc([N+](=O)[O-])cc2)C(=O)N(c2ccccc2)N(c2ccccc2)C1=O | n | n | n | u | -58 | u
CCOc1ccc(NC(=O)CN(C)C(=O)c2cc(-c3ccco3)nc3ccccc23)cc1OCC | x | n | x | 18µM | n | 18µM
Cc1ccc(C(=O)n2c(-c3ccccc3)cnc2SCC(=O)Nc2ccccc2)cc1 | n | n | n | n | n | u
OCCCn1c(CCNc2nc(-c3ccc(F)cc3)cs2)nc2cc(C(F)(F)F)ccc21 | x | n | x | u | -69.0 | u
